High-throughput results from PubChem.
Sm TGR block – inhibitors of Schistosoma mansoni thioredoxin glutathione reductase. Q962Y6. Potency, µM (series often up to 114 µM), inactives show at the highest dose activity change, negative = inhibition, actives largely listed as inhibitors. purified TGR, DTNB reduction, TNB absorbance 405 nm. 360,000 tested, 3% active; also: potency is read from the fitted curve at half-maximal effect; nearly all actives have a fitted effect of over 60% in size
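Kinetic colorimetric format: TGR-catalysed, NADPH-driven DTNB reduction monitored via TNB absorbance. Enzyme dispensed at 20 nM; compound exposure 15 min at room temperature before reaction start.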
VACV mCherry inh – inhibitors of vaccinia virus infection (mCherry reporter signal); Vaccinia virus mCherry reporter infection, fluorescence; Potency, µM (series often up to 36.5 µM), for inactives: at the highest dose activity change, negative = inhibition, usual class: inhibitors; 310,000 tested, 0.63% active; calls by dose curve; tested in A549 cells; also: potency is read from the fitted curve at half-maximal effect; nearly all actives have a fitted effect of over 35% in size
HCMV inh – inhibitors of human cytomegalovirus; HFF cells, HCMV-luciferase reporter, 72 h; active compounds read low; activity change, negative = inhibition, % at 57.5 µM; 410,000 tested, 4.5% active; in the data active = activity change below about -60%; inconclusive = no clear call, values can overlap the other calls; inactive = above about -39%
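Inhibition of viral replication was scored as loss of reporter luminescence in HFFs infected with HCMV-luciferase (MOI 1 PFU/cell) for 72 h; compounds tested at 2 doses, normalized to buffer and Salinomycin controls.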
VACV Venus inh – vaccinia inhibition (Venus reporter); Vaccinia virus Venus reporter expression, fluorescence; Potency, µM (titrated, usually from 36.5 µM), without a hit: top-dose activity change, negative = inhibition, actives largely listed as inhibitors; 330,000 tested, 0.46% active; AID 720580; calls by dose curve; tested in A549 cells; also: potency is read from the fitted curve at half-maximal effect; nearly all actives have a fitted effect of over 30% in size
FMDV antiviral – foot and mouth disease virus antiviral activity; FMDV antiviral cell-based qHTS; Potency, µM (doses to about 57.9 µM), for inactives: at the highest dose activity change, negative = inhibition, usual class: inhibitors; 410,000 tested, 1.2% active; AID 1159524; calls by dose curve; tested in HEK293T cells; also: read-out not given here; potency is read from the fitted curve at half-maximal effect; nearly all actives have a fitted effect of over 45% in size
HCV inhibitor – HCV inhibition; 340,000 tested, 3.4% active; Huh7.5.1 HCVcc-Cre infection, luciferase reporter, 44 h; Potency, µM (titrated, usually from 41.8 µM), for the others: at the top dose activity change, negative = inhibition, actives largely listed as inhibitors; also: potency is read from the fitted curve at half-maximal effect
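Reporter virus HCVcc-Cre (~0.5 moi) infects cells exposed to compound; seeding density 1,000 cells/well with 4 h settling beforehand. Luminescence, 15 sec read, taken 44 h post-infection following a 15 min RT substrate incubation.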
Numbers without * were called inactive; i = inactive; ? = inconclusive; / = no result shown; + = active, no number; [ ] = remark or other dose. This is a sample that favours compounds with a hit; in the whole collection about 9.3% have one here. Unless noted, calls follow the shape of the dose curve; as a rule, active = well fitted curve in the direction sought with a large enough effect; inconclusive = small, poorly fitted or top-dose-only effect, or another doubt; inactive = no such curve, though single readings can be large; an effect the other way counts as inactive or inconclusive. % is scaled to controls: 0 for no effect and ±100 for the full control effect.

SMILES	Sm TGR block	VACV mCherry inh	HCMV inh	VACV Venus inh	FMDV antiviral	HCV inhibitor
Cc1ccc(N(C)S(=O)(=O)c2cccc(C(=O)OCC(=O)N(C)Cc3ccccc3)c2)cc1	/	i	45	-16%	28µM*	/
Cc1c(NC(=O)COC(=O)C23CC4CC(CC(Br)(C4)C2)C3)c(=O)n(-c2ccccc2)n1C	-3%	-12%	-36	-6%	-11%	15%
CCC(C)N1C(=O)/C(=C\c2cc3c4c(c2)CCCN4CCC3)C(=O)NC1=S (stereo unspecified)	?	4%	-34	8%	32µM*	-22%
Cc1noc2ncnc(N3CCCC(C(=O)NCCC(C)C)C3)c12 (stereo unspecified)	5%	-23%	-29	-25%	?	/
O=C1c2ccccc2C(=O)N1CCCc1cn(C[C@H]2CC[C@@H]([C@@H]3CC[C@H](Cn4cc(CCCN5C(=O)c6ccccc6C5=O)nn4)O3)O2)nn1	-19%	-13%	-13	6%	-18%	9%[8.37 µM]
Cc1ccc(C(=O)N[C@@H](C)CN2C3=NC[C@H](C(C)C)N3C[C@H]2Cc2ccc(O)cc2)cc1Br	8.9µM*	-14%	-35	-23%	-9%	-5%
O=c1c2ccccc2sn1-c1cc(S(=O)(=O)N2CCOCC2)ccc1N1CCCC1	?	/	-22	/	14%	-22%
COc1ccc(C(=O)Nc2cc(C(C)C)c(O)c(S(=O)(=O)c3ccc(Cl)cc3)c2C)cc1	29%	5%	22	-10%	52%	/
O=C(Oc1cccccc1=O)c1ccccc1	-23%	/	-3	/	-18%	-5%
COc1ccccc1CNC(=O)C1CCN(C2=NS(=O)(=O)C(c3ccc(C)c(C)c3)=C2C)CC1	1%	-17%	-64*	-16%	?	/
CC1(Cc2cccc(F)c2)C(=O)Nc2ccc(-c3cccnc3)cc21 (stereo unspecified)	/	i	-74*	?	-9%	/
COC(=O)c1cccc(NC(=O)CSc2nncn2-c2ccccn2)c1	9%	4%	-30	3%	0%	1%
O=C(Nc1nnc(/N=C/c2ccco2)s1)c1ccc(F)cc1	0%	/	65	/	18%	10%
O=C(Nc1nc2c(F)cc(F)cc2s1)c1ccc(S(=O)(=O)N2CCc3ccccc32)cc1	-2%	?	-99*	?	-27%	/
COc1cc(CNCc2ccncc2)cc(Br)c1OCc1ccccc1F	-8%	/	-90*	/	32µM*	?
Cn1c(CN2CCCCC2)nc2cc(NC(=O)c3ccccc3Cl)ccc21	2%	-17%	?	-13%	?	?
CC(C)NC(=O)C(Sc1ccccc1)c1ccccc1 (stereo unspecified)	0%	-13%	38	-4%	12%	1%
CCOc1ccc(NC(=O)Cn2c(CCC(=O)O)ccc2-c2ccc(Cl)cc2)cc1	1%	-5%	-2	-8%	-18%	/
C=Cc1ccc(Cn2c(C(=O)O)c(CNCCc3ccccc3)c3ccc(C)cc32)cc1	-10%	-19%	-90*	?	-18%	/
c1ccc2c(N3CCCC3)nc(-c3ccncc3)nc2c1	1%	/	-33	?	14µM*	?
O=C(O)CSCc1nc2scc(-c3ccccc3)c2c(=O)[nH]1	-1%	-3%	29	-2%	-13%	11%
CN(c1ccc(-c2csc(NC(=O)CCCc3nc4ccccc4c(=O)[nH]3)n2)cc1)S(C)(=O)=O	/	-9%	-19	-20%	35µM*	/
Cc1oc(-c2ccccc2F)nc1CS(=O)(=O)CC(=O)N1CCN(c2ccccc2)CC1	-12%	?	-19	?	25µM*	-11%
COc1ccc(NS(=O)(=O)c2cccs2)cc1S(=O)(=O)N1CCCCC1	-10%	-27%	-28	-15%	12%	0%
NC(=O)NC(=O)C(c1ccccc1)N1CCN(S(=O)(=O)Cc2ccccc2)CC1 (stereo unspecified)	-2%	-2%	-88*	-5%	-1%	21%
SMILES	Sm TGR block	VACV mCherry inh	HCMV inh	VACV Venus inh	FMDV antiviral	HCV inhibitor
CCN1CCN(C(c2cccc(Cl)c2)c2c(O)cc(C)n(CCOC)c2=O)CC1 (stereo unspecified)	5.6µM*	-9%	-27	-6%	-20%	/
CC1(C)CC(N2CCN(Cc3ccccc3)CC2)=CC(=[N+]2CCCCC2)C1	-22%	i	+	-20%	?	?
COc1ccc(C2C=C(c3ccc(Br)cc3)Nc3nnnn32)c(OC)c1 (stereo unspecified)	-24%	-3%	-72*	-18%	-5%	/
O=C(NN1C(=O)c2ccccc2C1=O)C1C2CCCCC21 (stereo unspecified)	-1%	-24%	24	-15%	3%	-6%
O=[N+]([O-])c1cccc(COc2cccc(CN3CCCCC3)c2)c1	/	?	-11	9%	-7%	-30%[8.37 µM]
COc1cc2[nH]c(=S)nc(NCc3cccs3)c2cc1OC	-5%	i	-14	1%	15%	25µM*
CC1(C(=O)Nc2ccccc2)CCN1C(=O)Cc1ccc(-c2ccccc2)cc1 (stereo unspecified)	/	23%	-74*	25%	?	/
Cc1cc(C)n2nc(S(=O)(=O)NC(C)(C)C)nc2n1	7%	1%	-30	-1%	1%	7%
CCOc1ccc(C(C)=O)cc1CC(C(N)=O)C(N)=O	-20%	i	0	-12%	-5%	18%
Cc1cc(/C=C2/SC(=S)N(c3cccc(Cl)c3)C2=O)c(C)n1-c1cccnc1	/	?	-93*	?	?	2.2µM*
O=C(NCCCn1ccnc1)c1nc(Cn2ccc([N+](=O)[O-])n2)no1	4%	-5%	2	-6%	-3%	0%
O=C(COC(=O)c1cc(S(=O)(=O)N2CCOCC2)ccc1Cl)NC1CC1	-1%	/	-9	/	-18%	-1%
CC1Cc2ccccc2N1CC(=O)NC(=O)NCc1ccco1 (stereo unspecified)	?	/	14	/	-21%	-26%
CCOC(=O)c1c(/N=C/c2c(O)n(-c3ccc(F)cc3)c(=S)[nH]c2=O)sc2c1CCCC2	?	-10%	56	-4%	-9%	7%
Cc1[nH]n(-c2ccccc2)c(=S)c1C=Nc1cccc([N+](=O)[O-])c1	79µM*	-28%	-12	-21%	-2%	5%
COC(=O)Cc1ccc(NC(=S)NC2CC2)cc1	45µM*	-12%	48	-6%	-7%	20%
Cc1ccc(S(=O)(=O)N(C)C[C@@H]2OCc3ccccc3-c3c(n(C)c4ccccc34)C(=O)N([C@H](C)CO)C[C@@H]2C)cc1	/	-14%	-60*	?	-13%	/
CC1(C)CC(=O)C2=C(C1)OC1=C(C(=O)CC(C)(C)C1)C2c1ccc(O)c([N+](=O)[O-])c1	-4%	/	32	/	3%	9%
Cc1ccc(-c2cc3cccc[n+]3cc2-c2ccc(C)cc2)cc1	-5%	-7%	-98*	-21%	40µM*	?
COc1ccc(-c2cc(-c3nc4ccccn4c3NCc3ccccc3)ccc2OC)cc1	/	?	-79*	11µM*	3.5µM*	?
CC(=O)Nc1cccc(S(=O)(=O)N2CCCCCC2)c1	6%	i	-100*	-6%	9%	-1%
